Among the data in publication PMC11062922 (Nature Chemical Biology, 2023) are potency estimated from few doses values, retold here.

Molecules are shown by their SMILES. Where two headings read alike, the source gives them in different places.

The test system of one assay is CDK16. More on the design: species or system human, MV4-11 + K-562 + COLO205 + SK-N-BE2 + OVCAR-8. The following applies: read-out: apparent Kd, n = 1.
The next assay has as its system CDK2. Details: species or system human, MV4-11 + K-562 + COLO205 + SK-N-BE2 + OVCAR-8. The following applies: read-out: apparent Kd, n = 1.
A further assay relates to CDKL5. Details: species or system human, MV4-11 + K-562 + COLO205 + SK-N-BE2 + OVCAR-8. Conditions: read-out: apparent Kd, n = 1.
In a further assay the test system is CLK4. More on the design: species or system human, MV4-11 + K-562 + COLO205 + SK-N-BE2 + OVCAR-8. The following applies: read-out: apparent Kd, n = 1.
The subject of another assay is CSNK2A1;CSNK2A3. Details: species or system human, MV4-11 + K-562 + COLO205 + SK-N-BE2 + OVCAR-8. Conditions: read-out: apparent Kd; compound concentrations:100 nM and 1000 nM (sheet 'Samples'); n = 1.
The next assay concerns CSNK2A2. More on the design: species or system human, MV4-11 + K-562 + COLO205 + SK-N-BE2 + OVCAR-8. The following applies: read-out: apparent Kd; compound concentrations:100 nM and 1000 nM (sheet 'Samples'); n = 1.
The next assay concerns TGFBR2. More on the design: species or system human, MV4-11 + K-562 + COLO205 + SK-N-BE2 + OVCAR-8. Conditions: read-out: apparent Kd, n = 1.
The subject of another assay is CDK12. Details: species or system human, MV4-11 + K-562 + COLO205 + SK-N-BE2 + OVCAR-8. The following applies: read-out: apparent Kd; compound concentrations: 100 nM and 1000 nM (sheet 'Samples'), CATDS: 0.16242687072241299; n = 1.
The next assay concerns CDK13. Details: species or system human, MV4-11 + K-562 + COLO205 + SK-N-BE2 + OVCAR-8. The following applies: read-out: apparent Kd; compound concentrations: 100 nM and 1000 nM (sheet 'Samples'), CATDS: 0.16446533875215399; n = 1.
The subject of the next assay is MAPK10. Details: species or system human, MV4-11 + K-562 + COLO205 + SK-N-BE2 + OVCAR-8. The following applies: read-out: apparent Kd; compound concentrations: 100 nM and 1000 nM (sheet 'Samples'), CATDS: 0.33495043269217101; n = 1.
A further assay relates to MAPK8. Details: species or system human, MV4-11 + K-562 + COLO205 + SK-N-BE2 + OVCAR-8. Conditions: read-out: apparent Kd; compound concentrations: 100 nM and 1000 nM (sheet 'Samples'), CATDS: 0.17846593111563799; n = 1.
A further assay has as its system MAPK9. Details: species or system human, MV4-11 + K-562 + COLO205 + SK-N-BE2 + OVCAR-8. The following applies: read-out: apparent Kd; compound concentrations: 100 nM and 1000 nM (sheet 'Samples'), CATDS: 0.23956411042419101; n = 1.
In a further assay the test system is CDC42. Details: species or system human, MV4-11 + K-562 + COLO205 + SK-N-BE2 + OVCAR-8. Conditions: read-out: apparent Kd, compound concentrations: 100 nM and 1000 nM (sheet 'Samples'), n = 1.
The test system of the next assay is GSK3A. Details: species or system human, MV4-11 + K-562 + COLO205 + SK-N-BE2 + OVCAR-8. Conditions: read-out: apparent Kd, compound concentrations: 100 nM and 1000 nM (sheet 'Samples'), n = 1.
Another assay concerns GSK3B. More on the design: species or system human, MV4-11 + K-562 + COLO205 + SK-N-BE2 + OVCAR-8. The following applies: read-out: apparent Kd, compound concentrations: 100 nM and 1000 nM (sheet 'Samples'), n = 1.
The test system of the next assay is MDN1. More on the design: species or system human, MV4-11 + K-562 + COLO205 + SK-N-BE2 + OVCAR-8. The following applies: read-out: apparent Kd; compound concentrations: 100 nM and 1000 nM (sheet 'Samples'), CATDS: 0.33246338126543201; n = 1.
The next assay has as its system RIOK2. More on the design: species or system human, MV4-11 + K-562 + COLO205 + SK-N-BE2 + OVCAR-8. The following applies: read-out: apparent Kd, compound concentrations: 100 nM and 1000 nM (sheet 'Samples'), n = 1.
The subject of another assay is CDC7. Details: species or system human, MV4-11 + K-562 + COLO205 + SK-N-BE2 + OVCAR-8. Conditions: read-out: apparent Kd; compound concentrations: 100 nM and 1000 nM (sheet 'Samples'), CATDS: 1; n = 1.
For a further assay, the system named is CDK4. More on the design: species or system human, MV4-11 + K-562 + COLO205 + SK-N-BE2 + OVCAR-8. The following applies: read-out: apparent Kd; compound concentrations: 100 nM and 1000 nM (sheet 'Samples'), CATDS: 3.5176707262462401E-2; n = 1.
For a further assay, the system named is CDK9. Details: species or system human, MV4-11 + K-562 + COLO205 + SK-N-BE2 + OVCAR-8. The following applies: read-out: apparent Kd; compound concentrations: 100 nM and 1000 nM (sheet 'Samples'), CATDS: 6.6122234274616706E-2; n = 1.
A further assay relates to CLK1. Details: species or system human, MV4-11 + K-562 + COLO205 + SK-N-BE2 + OVCAR-8. The following applies: read-out: apparent Kd; compound concentrations: 100 nM and 1000 nM (sheet 'Samples'), CATDS: 0.131869322388253; n = 1.
Another assay concerns CSNK1D. Details: species or system human, MV4-11 + K-562 + COLO205 + SK-N-BE2 + OVCAR-8. The following applies: read-out: apparent Kd; compound concentrations: 100 nM and 1000 nM (sheet 'Samples'), CATDS: 3.5838047250471398E-2; n = 1.
For a further assay, the system named is CSNK1E. Details: species or system human, MV4-11 + K-562 + COLO205 + SK-N-BE2 + OVCAR-8. Conditions: read-out: apparent Kd; compound concentrations: 100 nM and 1000 nM (sheet 'Samples'), CATDS: 3.1149336029707601E-2; n = 1.
Another assay deals with DYRK1A. Details: species or system human, MV4-11 + K-562 + COLO205 + SK-N-BE2 + OVCAR-8. The following applies: read-out: apparent Kd; compound concentrations: 100 nM and 1000 nM (sheet 'Samples'), CATDS: 4.1731549571109597E-2; n = 1.
The next assay relates to FLT3. Details: species or system human, MV4-11 + K-562 + COLO205 + SK-N-BE2 + OVCAR-8. Conditions: read-out: apparent Kd; compound concentrations: 100 nM and 1000 nM (sheet 'Samples'), CATDS: 6.99540125282513E-2; n = 1.
The subject of the next assay is ICK. More on the design: species or system human, MV4-11 + K-562 + COLO205 + SK-N-BE2 + OVCAR-8. Conditions: read-out: apparent Kd; compound concentrations: 100 nM and 1000 nM (sheet 'Samples'), CATDS: 8.4231126757800603E-2; n = 1.
In another assay the test system is NEK9. Details: species or system human, MV4-11 + K-562 + COLO205 + SK-N-BE2 + OVCAR-8. Conditions: read-out: apparent Kd; compound concentrations: 100 nM and 1000 nM (sheet 'Samples'), CATDS: 3.4709334986352897E-2; n = 1.
In the next assay the test system is NNT. Details: species or system human, MV4-11 + K-562 + COLO205 + SK-N-BE2 + OVCAR-8. Conditions: read-out: apparent Kd; compound concentrations: 100 nM and 1000 nM (sheet 'Samples'), CATDS: 3.3051747730414797E-2; n = 1.
For another assay, the system named is NUAK1. More on the design: species or system human, MV4-11 + K-562 + COLO205 + SK-N-BE2 + OVCAR-8. Conditions: read-out: apparent Kd; compound concentrations: 100 nM and 1000 nM (sheet 'Samples'), CATDS: 4.2227707983222298E-2; n = 1.
The target of another assay is Q6ZSR9 (human, UniProt Q6ZSR9). More on the design: species or system MV4-11 + K-562 + COLO205 + SK-N-BE2 + OVCAR-8. Conditions: read-out: apparent Kd; compound concentrations: 100 nM and 1000 nM (sheet 'Samples'), CATDS: 7.3176607259513596E-2; n = 1.
Chain of Q6ZSR9 (Q6ZSR9 whole entry, looked up): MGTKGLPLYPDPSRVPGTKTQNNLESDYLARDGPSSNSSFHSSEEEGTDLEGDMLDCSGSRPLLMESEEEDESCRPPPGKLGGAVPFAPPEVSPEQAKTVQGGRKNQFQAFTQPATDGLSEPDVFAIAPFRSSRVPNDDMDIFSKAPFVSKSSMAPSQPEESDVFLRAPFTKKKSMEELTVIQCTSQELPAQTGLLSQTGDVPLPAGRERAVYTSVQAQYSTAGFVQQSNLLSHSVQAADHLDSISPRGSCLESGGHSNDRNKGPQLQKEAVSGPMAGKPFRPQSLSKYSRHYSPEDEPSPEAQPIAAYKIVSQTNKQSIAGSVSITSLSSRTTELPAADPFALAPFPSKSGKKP
Setting [1] is: compound concentrations:100 nM and 1000 nM (sheet 'Samples').

Consider `CC(C)COC(=O)c1ccc2c(c1)/C(=C/Nc1ccc(S(N)(=O)=O)cc1)C(=O)N2` [GW416981X], for which the potency estimated from few doses with CDK16 (setting [1]) is 964 nM; in the assay on CDK2 (setting [1]), 587 nM; in the assay on CDKL5 (setting [1]), 1290 nM; with CLK4 (setting [1]), 1480 nM; in the assay with CSNK2A1;CSNK2A3, 477 nM; with CSNK2A2 it was 246 nM. Moreover, in the assay on TGFBR2 (setting [1]), the potency estimated from few doses was 1860 nM.
Take `CN(C)C/C=C/C(=O)Nc1ccc(C(=O)N2CCC[C@@H](Nc3ncc(Cl)c(-c4c[nH]c5ccccc45)n3)C2)cc1` [THZ531]: the potency estimated from few doses is 1800 nM with CDK12; 1740 nM with CDK13; 434 nM with MAPK10; 1410 nM in the assay on MAPK8; 760 nM with MAPK9.
`Cn1cc(C2=C(c3cccc(N)c3)C(=O)NC2=O)c2ccccc21` [RO0317471-000]: the figures for the potency estimated from few doses with CDC42 (CATDS: 0.203680819174512), in the assay with GSK3A (CATDS: 0.53179335167556496) and with GSK3B (CATDS: 0.45250345973029299) were 1200 nM, 23.5 nM and 32.2 nM, respectively.
Take `Cn1cc(C2=C(c3cccc4ccccc34)C(=O)NC2=O)c2ccccc21` [RO0317253-000]: the potency estimated from few doses in the assay on CDC42 (CATDS: 0.310592027425942) is 2180 nM; with MDN1, 1890 nM; in the assay with RIOK2 (CATDS: 0.36068630579871103), 1620 nM.
As for `NS(=O)(=O)c1cccc(-c2ccc3ncc(N4CCOCC4)nc3c2)c1` [GSK1535721A], the potency estimated from few doses with CDC7 was 1940 nM.
Regarding `COc1cccc(Nc2nccc(-c3cnn4ncccc34)n2)c1` [GW810576X], the potency estimated from few doses in the assay with CDK16 (compound concentrations: 100 nM and 1000 nM (sheet 'Samples'), CATDS: 3.1157097879833801E-2) was 2230 nM; with CDK2 (compound concentrations: 100 nM and 1000 nM (sheet 'Samples'), CATDS: 3.2251458753321499E-2) it was 1800 nM; in the assay with CDK4 it was 1130 nM; in the assay on CDK9 it was 119 nM; in the assay with CDKL5 (compound concentrations: 100 nM and 1000 nM (sheet 'Samples'), CATDS: 0.306088725314409) it was 8.45 nM; with CLK1, 29.2 nM. The potency estimated from few doses was 90.9 nM in the assay on CLK4 (compound concentrations: 100 nM and 1000 nM (sheet 'Samples'), CATDS: 7.3732839889054297E-2); 1030 nM in the assay on CSNK1D; 2230 nM in the assay with CSNK1E; 529 nM in the assay with DYRK1A; 103 nM with FLT3; 45 nM in the assay with GSK3A (CATDS: 0.103253823443788). The potency estimated from few doses was 50.3 nM with GSK3B (CATDS: 9.7411606637186801E-2); 67.5 nM in the assay on ICK; 1210 nM with NEK9; 1570 nM in the assay on NNT; 505 nM in the assay on NUAK1; 92.6 nM with Q6ZSR9. The potency estimated from few doses was 1590 nM with RIOK2 (CATDS: 3.29501520790835E-2); 70.2 nM in the assay on TGFBR2 (compound concentrations: 100 nM and 1000 nM (sheet 'Samples'), CATDS: 8.2747157817186001E-2).
